Test results from PubChem BioAssay (NCI).
This is part of a sample that, as a whole, favours compounds with a hit. Of some 83,000 tested, about 20% had one in any assay.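 Step 1: grow cells in 96-well plates. Step 2: add test compound at a single concentration. Step 3: incubate 48 h. Step 4: record percent growth.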 Unmarked numbers belong to inactive results. Calls of active or inactive are those of the source. Rule for the calls: active = growth percent below 10; inactive = the rest.

Legend:
Assay in all cases: NCI-60 one-dose screen, 48 h (100 = growth as untreated, 0 = no growth, -100 = all killed)
Conditions in all cases: 10 µM unless noted
DU-145 prostate = tested on: DU-145 prostate
K-562 leukemia = tested on: K-562 leukemia
MALME-3M melanoma = tested on: MALME-3M melanoma
MDA-MB-231 breast = tested on: MDA-MB-231 breast
RXF 393 renal = tested on: RXF 393 renal
SF-268 CNS = tested on: SF-268 CNS
SF-295 CNS = tested on: SF-295 CNS
SF-539 CNS = tested on: SF-539 CNS
UACC-257 melanoma = tested on: UACC-257 melanoma
M14 melanoma = tested on: M14 melanoma

CCCCCN1C(=O)/C(=c2\sc3n(c2=O)C2C(NN=3)N(CC)C(=O)N2CC)c2ccccc21 (stereo not given)
growth (DU-145 prostate): -67.1% (active) | growth (K-562 leukemia): -71.9% (active) | growth (MALME-3M melanoma): -32.4% (active) | growth (MDA-MB-231 breast): -30.8% (active) | growth (RXF 393 renal): -28.9% (active) | growth (SF-268 CNS): -2.82% (active) | growth (SF-295 CNS): -24.8% (active) | growth (SF-539 CNS): -90.2% (active) | growth (UACC-257 melanoma): 31.5% | growth (M14 melanoma): -9.92% (active)

C=C(C)[C@@H]1CC[C@]2(C(=O)N3CCOCC3)CC[C@]3(C)[C@H](CC[C@@H]4[C@@]5(C)C/C(=C/c6ccncc6)C(=O)C(C)(C)[C@@H]5CC[C@]43C)[C@@H]12
growth (DU-145 prostate): 77.9% | growth (K-562 leukemia): 38.6% | growth (MALME-3M melanoma): 77.5% | growth (MDA-MB-231 breast): 78.6% | growth (RXF 393 renal): 52.3% | growth (SF-268 CNS): 66.3% | growth (SF-295 CNS): 85.9% | growth (SF-539 CNS): 78.5% | growth (UACC-257 melanoma): 53.7% | growth (M14 melanoma): 75%

CC1=C2[C@@H](CC1)[C@]1(C)O[C@@](C(C)C)(C[C@H]1OC(=O)[C@H](C)O)[C@H]2OC(=O)/C=C/c1ccccc1
growth (DU-145 prostate): 105% | growth (K-562 leukemia): 68.7% | growth (MALME-3M melanoma): 101% | growth (MDA-MB-231 breast): 83.1% | growth (RXF 393 renal): 30.8% | growth (SF-268 CNS): 41% | growth (SF-295 CNS): 78.7% | growth (SF-539 CNS): 96.8% | growth (UACC-257 melanoma): 90.5% | growth (M14 melanoma): 87.2%

CC(C)c1ccc(C(=O)Nc2sc3c(c2C(N)=O)CCC(=O)C3)cc1
growth (DU-145 prostate): 31.2% | growth (K-562 leukemia): 1.14% (active) | growth (MALME-3M melanoma): -23.8% (active) | growth (MDA-MB-231 breast): -54.4% (active) | growth (RXF 393 renal): -7.12% (active) | growth (SF-268 CNS): 17.8% | growth (SF-295 CNS): -3.53% (active) | growth (SF-539 CNS): -68.8% (active) | growth (UACC-257 melanoma): -11.8% (active) | growth (M14 melanoma): -55.6% (active)

O=C(/C=C/c1cccc(Cl)c1)c1ccc(Nc2nc(Nc3ccc(F)cc3)nc(Nc3ccc(Cl)cc3)n2)cc1
growth (DU-145 prostate): 162% | growth (K-562 leukemia): 79.7% | growth (MALME-3M melanoma): 108% | growth (MDA-MB-231 breast): 110% | growth (RXF 393 renal): -9.73% (active) | growth (SF-268 CNS): 163% | growth (SF-295 CNS): 61.9% | growth (SF-539 CNS): 142% | growth (UACC-257 melanoma): 100% | growth (M14 melanoma): 94.9%

COCCOc1cc2ncnc(N3CCN(c4cc(S(C)(=O)=O)c(C)cc4Cl)CC3)c2cc1OCCOC
growth (DU-145 prostate): 96.8% | growth (K-562 leukemia): 88.9% | growth (MALME-3M melanoma): 87% | growth (MDA-MB-231 breast): 96% | growth (RXF 393 renal): 99.7% | growth (SF-268 CNS): 91.8% | growth (SF-295 CNS): 90.5% | growth (SF-539 CNS): 92% | growth (UACC-257 melanoma): 91.1% | growth (M14 melanoma): 111%

C=CCOC(=O)Nc1cccn([C@H](Cc2ccccc2)C(=O)NCCC(C)C)c1=O
growth (DU-145 prostate): 110% | growth (K-562 leukemia): 110% | growth (MALME-3M melanoma): 103% | growth (MDA-MB-231 breast): 101% | growth (RXF 393 renal): 110% | growth (SF-268 CNS): 106% | growth (SF-295 CNS): 94.5% | growth (SF-539 CNS): 109% | growth (UACC-257 melanoma): 102% | growth (M14 melanoma): 121%

COc1cc(OCc2cccc(Br)c2C)cc(OC)c1C=O
growth (DU-145 prostate): 91.3% | growth (K-562 leukemia): 67% | growth (MALME-3M melanoma): 114% | growth (MDA-MB-231 breast): 95.2% | growth (RXF 393 renal): 75.1% | growth (SF-268 CNS): 91.9% | growth (SF-295 CNS): 86.7% | growth (SF-539 CNS): 91.9% | growth (UACC-257 melanoma): 83% | growth (M14 melanoma): 90.9%

CCSc1oc(-c2ccccc2)nc1[P+](c1ccccc1)(c1ccccc1)c1ccccc1
growth (DU-145 prostate): 11.1% | growth (K-562 leukemia): 7.15% (active) | growth (MALME-3M melanoma): -25% (active) | growth (MDA-MB-231 breast): -12.8% (active) | growth (RXF 393 renal): 0.296% (active) | growth (SF-268 CNS): 14.1% | growth (SF-295 CNS): -4.41% (active) | growth (SF-539 CNS): 14.6% | growth (UACC-257 melanoma): 7.79% (active) | growth (M14 melanoma): 7.57% (active)

CC1(C)CC(=O)C2=C(C1)N(c1ccc(OC(F)(F)F)cc1)C(N)=C(C#N)C2c1ccc(Br)cc1F (stereo not given)
growth (DU-145 prostate): 96.5% | growth (K-562 leukemia): 75.5% | growth (MALME-3M melanoma): 46.8% | growth (MDA-MB-231 breast): 61.2% | growth (RXF 393 renal): 42.9% | growth (SF-268 CNS): 36.6% | growth (SF-295 CNS): 42.2% | growth (SF-539 CNS): 75% | growth (UACC-257 melanoma): 80.9% | growth (M14 melanoma): 79.1%

C#CCOc1cccc(Nc2ncnc3ccc(NC(=O)C=C)cc23)c1
growth (DU-145 prostate): 24.1% | growth (K-562 leukemia): 46% | growth (MALME-3M melanoma): 60.8% | growth (MDA-MB-231 breast): 54% | growth (RXF 393 renal): 2.49% (active) | growth (SF-268 CNS): 40.2% | growth (SF-295 CNS): 66.2% | growth (SF-539 CNS): 32.1% | growth (UACC-257 melanoma): 54.9% | growth (M14 melanoma): 51.4%

COc1ccc(/C=C/C(=O)c2cc3c(N)c(C(=O)Nc4cccc5ccccc45)sc3nc2C)cc1
growth (DU-145 prostate): 84.5% | growth (K-562 leukemia): 28.8% | growth (MALME-3M melanoma): 64.7% | growth (MDA-MB-231 breast): 93% | growth (RXF 393 renal): 63.4% | growth (SF-268 CNS): 74.5% | growth (SF-295 CNS): 54.4% | growth (SF-539 CNS): 76.9% | growth (UACC-257 melanoma): 65.2% | growth (M14 melanoma): 60%

O=c1c2cnn(-c3ccccc3)c2n2c(CN3CCOCC3)nnc2n1-c1ccccc1
growth (DU-145 prostate): 105% | growth (K-562 leukemia): 88.2% | growth (MALME-3M melanoma): 124% | growth (MDA-MB-231 breast): 106% | growth (RXF 393 renal): 119% | growth (SF-268 CNS): 104% | growth (SF-295 CNS): 98.6% | growth (SF-539 CNS): 99.2% | growth (UACC-257 melanoma): 101% | growth (M14 melanoma): 98.2%

COC12C=C/C(=C(/C(=O)OCc3ccncn3)C(=O)CCCCCCCCC3(OC)C=C/C(=C(/C(=O)OCc4ccncn4)C(=O)CCCCCCCC1)O3)O2
growth (DU-145 prostate): -41.8% (active) | growth (K-562 leukemia): -5.58% (active) | growth (MALME-3M melanoma): -54.3% (active) | growth (MDA-MB-231 breast): 10.6% | growth (RXF 393 renal): -77.3% (active) | growth (SF-268 CNS): -3.7% (active) | growth (SF-295 CNS): -15.9% (active) | growth (SF-539 CNS): -18.2% (active) | growth (UACC-257 melanoma): 4.41% (active) | growth (M14 melanoma): -22.1% (active)

COc1cc(/C=C/C(=O)c2ccc(F)cc2)ccc1OCCCCOc1ccc(/C=C/C(=O)c2c(C)nc3ccccc3c2C)cc1OC
growth (DU-145 prostate): 157% | growth (K-562 leukemia): 62.2% | growth (MALME-3M melanoma): 105% | growth (MDA-MB-231 breast): 91.5% | growth (RXF 393 renal): -10.5% (active) | growth (SF-268 CNS): 127% | growth (SF-295 CNS): 98.8% | growth (SF-539 CNS): 138% | growth (UACC-257 melanoma): 70.3% | growth (M14 melanoma): 103%
